Screening data as filed in PubChem BioAssay.
TDP1 inh – inhibitors of human tyrosyl-DNA phosphodiesterase TDP1; hit rate 0.28% among 350,000; recombinant TDP1, AlphaScreen DNA substrate cleavage; AID 485290; Q9NUW8; Potency, µM (series often up to 130 µM), without a hit: at the highest dose activity change, negative = inhibition, most hits filed as inhibitors; also: potency is read from the fitted curve at half-maximal effect; nearly all actives have a fitted effect of over 40% in size
Target sequence (Q9NUW8 whole entry, looked up): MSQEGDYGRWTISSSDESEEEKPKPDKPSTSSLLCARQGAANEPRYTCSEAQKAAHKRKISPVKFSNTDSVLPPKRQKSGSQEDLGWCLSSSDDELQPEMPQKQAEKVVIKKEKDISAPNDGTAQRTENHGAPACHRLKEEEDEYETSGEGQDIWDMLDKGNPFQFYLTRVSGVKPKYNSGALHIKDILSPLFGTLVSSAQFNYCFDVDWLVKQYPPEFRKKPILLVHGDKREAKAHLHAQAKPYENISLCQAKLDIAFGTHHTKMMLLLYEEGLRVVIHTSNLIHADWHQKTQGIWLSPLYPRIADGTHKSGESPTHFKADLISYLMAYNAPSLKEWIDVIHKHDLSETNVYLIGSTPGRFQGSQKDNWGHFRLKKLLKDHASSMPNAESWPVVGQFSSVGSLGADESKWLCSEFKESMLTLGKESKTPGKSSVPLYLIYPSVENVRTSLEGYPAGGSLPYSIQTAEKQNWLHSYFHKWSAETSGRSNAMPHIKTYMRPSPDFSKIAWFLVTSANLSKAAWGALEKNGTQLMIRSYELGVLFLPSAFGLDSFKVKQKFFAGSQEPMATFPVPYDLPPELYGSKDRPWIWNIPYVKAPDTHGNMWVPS
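Steps: enzyme plus compound, 15 min RT; add biotin/phosphotyrosine-FITC oligonucleotide (15 nM final), react 5 min; add donor/acceptor beads (10 ug/ml final), 10 min; read AlphaScreen. Tdp1 at 1 nM final.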
IL-1B inflam inh – inflammasome signaling inhibition, IL-1 beta readout; activity change, % at 57.5 µM; THP-1 LPS/ATP IL-1B secretion, AlphaLISA, 16 h; stronger effect = lower value; hit rate 4.7% among 360,000; in the data active = activity change below about -50%; inconclusive = mostly about -30% to -49%
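Secreted IL-1B measured by AlphaLISA bead assay after 16 h compound exposure of THP-1 cells; compounds (final up to 57.5 uM) added 1 h before LPS (250 ng/mL) and ATP (1.25 mM) stimulation; lower signal means less secretion.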
DT40 TDP1 no CPT – qHTS for Inhibitors of human tyrosyl-DNA phosphodiesterase 1 (TDP1): qHTS in cells in absence of CPT; DT40 Tdp1-/- hTDP1 cells, no CPT, ATP luminescence, 48 h; Potency, µM (highest dose often 46.2 µM), for the others: at the top dose activity change, negative = growth inhibition, hits mostly inhibitors; hit rate 15% among 420,000; also: potency is read from the fitted curve at half-maximal effect; nearly all actives have a fitted effect of over 55% in size
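Cells were dispensed at 400 per well, compounds added by pin tool, plates incubated ≥48 hr at 37 °C, then CellTiter-Glo added for 30 min at room temperature before luminescence reading. Line: DT40 Tdp1-/- complemented with hTDP1; camptothecin omitted.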
Giardia kill – Giardia lamblia killing | AID 540267 | activity change, % at 7.66 µM, hits read low | hit rate 0.15% among 340,000 | Giardia lamblia trophozoite viability; in the data active = activity change below about -80%; inconclusive = between about -30% and that limit;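 also: parasites exposed to compound for two days anaerobically before the ATP read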
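Luminescent ATP signal served as the viability read-out, measured 15-30 min after adding ATP detection reagent to trophozoites that had been incubated with compounds for 48 hrs at 37 deg C anaerobically at 100 cells/well.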
ELG1 DNA repair – inhibitors of ELG1-dependent DNA repair in HEK293T cells; hit rate 2.3% among 330,000; Potency, µM (titrated, usually from 46.1 µM), without a hit: top-dose activity change, negative = inhibition, hits mostly inhibitors; HEK293T ELG1-luciferase reporter, luminescence, 16 h; DNA damage induced by 5-fluorouridine; AID 504467; also: potency is read from the fitted curve at half-maximal effect; nearly all actives have a fitted effect of over 55% in size
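DMSO vehicle served as the neutral condition. Each well held 2,000 cells given 5-fluorouridine plus compound; after 16 hr at 37 °C/5% CO2, ONE-Glo was added and luciferase measured 30 min later.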
DT40 TDP1 CPT – growth inhibition of DT40 Tdp1-/-;hTDP1 cells with camptothecin (screen for TDP1 inhibitors); hit rate 12% among 420,000; Potency, µM (series often up to 46.2 µM), for inactives: at the highest dose activity change, negative = growth inhibition, most hits filed as inhibitors; AID 686979; chicken DT40 Tdp1-/-;hTDP1 cells + 20 nM CPT, ATP luminescence, 48 h; also: potency is read from the fitted curve at half-maximal effect; nearly all actives have a fitted effect of over 55% in size
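Chicken DT40 Tdp1-/- cells complemented with human TDP1, 400 cells/well, exposed to compounds plus 20 nM camptothecin for at least 48 h at 37 C; viability read as ATP content by CellTiter-Glo luminescence.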
Numbers without * were called inactive; [ ] = another dose, or the depositor's remark. An excerpt weighted towards active compounds, which were near 19% of everything screened. Unless noted, calls follow the shape of the dose curve; as a rule, active = well fitted curve in the direction sought with a large enough effect; inconclusive = small, poorly fitted or top-dose-only effect, or another doubt; inactive = no such curve, though single readings can be large; an effect the other way counts as inactive or inconclusive. % is scaled to controls: 0 for no effect and ±100 for the full control effect.

How did COCC1CCN(C(=O)c2cc(COc3ccc4c(c3)CCCC4)on2)C1 (configuration not stated) do in these assays?
TDP1 inh: -5%; IL-1B inflam inh: -62*; DT40 TDP1 no CPT: -26%; Giardia kill: 18; ELG1 DNA repair: 6%; DT40 TDP1 CPT: inconclusive

Results for COc1cc2c(cc1NC(=O)CCC(=O)O)oc1ccccc12 ?
IL-1B inflam inh: 14; DT40 TDP1 no CPT: -19%; Giardia kill: 18; ELG1 DNA repair: 9%; DT40 TDP1 CPT: 9%

What do the screens show for `CCc1nc2ccccc2n1Cc1ccc(OC)c(OC)c1`?
TDP1 inh: 3%[56.1 µM]; IL-1B inflam inh: 24; DT40 TDP1 no CPT: inconclusive; Giardia kill: 14; ELG1 DNA repair: -2%; DT40 TDP1 CPT: inconclusive

What do the screens show for `Cc1ccc(-c2noc(-c3ccc(N4CCCCC4C)c([N+](=O)[O-])c3)n2)cc1` (configuration not stated)?
TDP1 inh: 9%; DT40 TDP1 no CPT: -11%; DT40 TDP1 CPT: -15%

What do the screens show for `COC(=O)c1cc(CNC(=O)c2cccc(Cl)c2Cl)ccc1OC`?
TDP1 inh: 0%; ELG1 DNA repair: -19%

How did Cc1cc(Cl)ccc1NC(=O)C1CCCN1S(=O)(=O)c1ccc2c(c1)CCCC(=O)N2 (configuration not stated) do in these assays?
TDP1 inh: 0%; DT40 TDP1 no CPT: 8.2µM*; DT40 TDP1 CPT: 15µM*

How did Cc1ccc(NC(=O)c2cc(C)nc3ccccc23)cc1 do in these assays?
TDP1 inh: 4%; IL-1B inflam inh: 19; DT40 TDP1 no CPT: -13%; Giardia kill: 11; ELG1 DNA repair: -8%; DT40 TDP1 CPT: 6%

Results for CCOc1ccccc1N1CCN(CC(=O)Nc2ccccc2C(=O)NC2CC2)CC1 ?
TDP1 inh: 0%[56.1 µM]; IL-1B inflam inh: 12; DT40 TDP1 no CPT: 16µM*; Giardia kill: -14; ELG1 DNA repair: inconclusive; DT40 TDP1 CPT: 21µM*

What do the screens show for `CC(C)(C)NC(=O)NC(=O)COC(=O)CCC1CCCC1`?
TDP1 inh: 4%; IL-1B inflam inh: -15; DT40 TDP1 no CPT: inconclusive; Giardia kill: inconclusive; ELG1 DNA repair: 14%; DT40 TDP1 CPT: -4%

How did COc1cc(C(=O)OCc2ccc(C)cc2)cc(NC(=O)c2cccs2)c1OC do in these assays?
TDP1 inh: -1%; IL-1B inflam inh: 0; DT40 TDP1 no CPT: inconclusive; Giardia kill: 7; ELG1 DNA repair: 21µM*; DT40 TDP1 CPT: inconclusive

What do the screens show for `CCCCCOc1ccc(Cn2ccnc2)cc1[N+](=O)[O-]`?
TDP1 inh: 5%; IL-1B inflam inh: -11; DT40 TDP1 no CPT: inconclusive; Giardia kill: -8; ELG1 DNA repair: inconclusive; DT40 TDP1 CPT: inconclusive

Results for CCOC(=O)c1c(C)[nH]c(C)c1C(=O)CN1C(=O)NC(CC(C)C)C1=O (configuration not stated) ?
TDP1 inh: 1%; IL-1B inflam inh: 9; DT40 TDP1 no CPT: inconclusive; Giardia kill: -12; ELG1 DNA repair: 1%; DT40 TDP1 CPT: 10µM*

How did CCC(=O)Nc1nnc(S(=O)(=O)N2c3ccccc3CC2C)s1 (configuration not stated) do in these assays?
TDP1 inh: 8%; IL-1B inflam inh: -27; DT40 TDP1 no CPT: -16%; Giardia kill: 4; ELG1 DNA repair: -3%; DT40 TDP1 CPT: 12%

How did O=C(NNC(=O)C(c1ccccc1)c1ccccc1)c1ccccc1O do in these assays?
IL-1B inflam inh: 49; DT40 TDP1 no CPT: inconclusive; DT40 TDP1 CPT: 18µM*

How did CCC(=O)NC(=S)Nc1ccc(NC(=O)c2ccc(OC)cc2)cc1 do in these assays?
TDP1 inh: -1%; IL-1B inflam inh: 4; DT40 TDP1 no CPT: 10%; Giardia kill: 12; ELG1 DNA repair: 15%; DT40 TDP1 CPT: 20%

What do the screens show for `O=C(NCc1ccccc1)C(c1ccncc1)n1c(=O)c(-c2ccco2)nc2ccccc21` (configuration not stated)?
IL-1B inflam inh: -6; DT40 TDP1 no CPT: -27%; DT40 TDP1 CPT: -25%

What do the screens show for `COc1ccc(C(=O)NC(=S)NC(C)(C)C)cc1Br`?
TDP1 inh: 8%; IL-1B inflam inh: -27; DT40 TDP1 no CPT: 23µM*; Giardia kill: -14; ELG1 DNA repair: inconclusive; DT40 TDP1 CPT: inconclusive

What do the screens show for `C=Cn1cc[n+](CC(=O)c2cccs2)c1`?
TDP1 inh: 3%; IL-1B inflam inh: 5; DT40 TDP1 no CPT: -13%; Giardia kill: 10; ELG1 DNA repair: 7%; DT40 TDP1 CPT: 10%

Results for Cc1ccc(NNC(=O)c2cc(C(C)(C)C)nn2Cc2ccccc2)cc1 ?
TDP1 inh: -1%; IL-1B inflam inh: inconclusive; DT40 TDP1 no CPT: inconclusive; Giardia kill: 6; ELG1 DNA repair: inconclusive; DT40 TDP1 CPT: -18%

What do the screens show for `CCSc1ncc(Cl)c(C(=O)Nc2ccc(S(=O)(=O)N3CCCCC3CC)cc2)n1` (configuration not stated)?
TDP1 inh: 7%; DT40 TDP1 no CPT: 6.5µM*; DT40 TDP1 CPT: 10µM*

What do the screens show for `CCOC(=O)c1ccc(NC(=S)N2CCN(C(=O)C3CCCO3)CC2)cc1` (configuration not stated)?
TDP1 inh: 5%; IL-1B inflam inh: 0; DT40 TDP1 no CPT: -4%; Giardia kill: 7; ELG1 DNA repair: -16%; DT40 TDP1 CPT: -5%

What do the screens show for `Cn1c(=O)cc(OCC(=O)NCc2cccs2)c2ccccc21`?
TDP1 inh: 2%; IL-1B inflam inh: -2; DT40 TDP1 no CPT: -19%; Giardia kill: 20; ELG1 DNA repair: inconclusive; DT40 TDP1 CPT: -17%

What do the screens show for `Cc1cc(C)n(-c2nc(N(C)C)nc(N(C)C)n2)n1`?
TDP1 inh: 1%; IL-1B inflam inh: 4; DT40 TDP1 no CPT: 15µM*; Giardia kill: 1; ELG1 DNA repair: -5%; DT40 TDP1 CPT: inconclusive

Results for C[C@H]1OC(=O)CC[C@@H]2[C@]1(C)CCC1[C@@]2(C)CC[C@@]2(C)C3CC(C)(C)CC[C@]3(CO)CC[C@]12C (some centres not stated) ?
TDP1 inh: 9%; DT40 TDP1 no CPT: inconclusive; DT40 TDP1 CPT: inconclusive

What do the screens show for `COc1ccc(OCCOCCN2CCN(C)CC2)cc1`?
TDP1 inh: 4%; IL-1B inflam inh: 6; DT40 TDP1 no CPT: -16%; Giardia kill: -18; ELG1 DNA repair: 2%; DT40 TDP1 CPT: -1%

What do the screens show for `COCCN(C(=O)CSc1nnc(-c2ccccc2C)n1C)c1c(N)n(Cc2ccccc2)c(=O)[nH]c1=O`?
TDP1 inh: 2%; IL-1B inflam inh: 13; DT40 TDP1 no CPT: 11%; Giardia kill: 4; ELG1 DNA repair: -18%; DT40 TDP1 CPT: 16%

What do the screens show for `COc1ccc(/C=C/CN2CCC(CO)(Cc3ccccc3Cl)CC2)cc1`?
TDP1 inh: 4%; IL-1B inflam inh: -79*; DT40 TDP1 no CPT: 15µM*; Giardia kill: 12; ELG1 DNA repair: 4%; DT40 TDP1 CPT: inconclusive

How did Cc1noc(C)c1COC(=O)/C=C/c1ccc(Cl)cc1 do in these assays?
TDP1 inh: -8%; IL-1B inflam inh: 7; DT40 TDP1 no CPT: 16µM*; Giardia kill: 2; ELG1 DNA repair: 8%; DT40 TDP1 CPT: inconclusive
